# Screening data from PubChem.
# GLA inh pH 4.5: inhibitors of human alpha-galactosidase A at pH 4.5 | P06280 | 230,000 tested, under 10 active | purified enzyme, 4-MU-alpha-Gal fluorescence, pH 4.5 | AID 1467 | activity change, negative = inhibition, % at 105 µM;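 further: 0% = full activity with enzyme and -100% = basal without enzyme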
# GAA glycogen mod: inhibitors or activators of human alpha-glucosidase glycogen cleavage | P10253 | recombinant GAA, glycogen substrate, Amplex Red glucose oxidase fluorescence | Potency, µM (top dose mostly 76.4 µM), for inactives: at the highest dose activity change, negative = inhibition, most hits filed as inhibitors | hit rate 0.38% among 300,000 | AID 2100;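 further: potency means the concentration at half of the fitted maximal effect; 0% = full enzyme reaction and -100% = no-enzyme basal signal; the screen sought inhibitors and activators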
#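 Natural-substrate format: glycogen cleavage by 4 nM human enzyme, glucose read by Amplex Red coupling (Ex 573, Em 610 nm). Normalized to enzyme and no-enzyme controls.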
# GAA inh: alpha-glucosidase (human) inhibition; hit rate 0.005% among 200,000; P10253; Potency, µM (doses to about 76.9 µM), inactives show at the highest dose activity change, negative = inhibition, hits mostly inhibitors; purified human GAA, 4-MU-alpha-glucoside fluorescence;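 further: potency means the concentration at half of the fitted maximal effect; plate controls were uninhibited enzyme wells for no effect and no-enzyme background for full effect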
#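 Enzyme (4 nM final) mixed with compound (up to 77 uM), then 4-MU-alpha-D-pyranoside (400 uM final) added; 20 min at room temperature, pH 5.0. Reaction stopped at pH 10, fluorescence read, AC50 derived by Hill fit.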
# GLA spleen mod: inhibits or activates alpha-galactosidase in human spleen homogenate | P06280 | human spleen homogenate, 4MU-alpha-Gal fluorescence, 40 min | Potency, µM (highest dose often 80 µM), for inactives: top-dose activity change, negative = inhibition, usual class: inhibitors | hit rate 0.008% among 240,000;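 further: potency means the concentration at half of the fitted maximal effect; 0% = enzyme with vehicle and -100% = no enzyme basal signal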
# Target sequence (P06280 32-429 limits assumed): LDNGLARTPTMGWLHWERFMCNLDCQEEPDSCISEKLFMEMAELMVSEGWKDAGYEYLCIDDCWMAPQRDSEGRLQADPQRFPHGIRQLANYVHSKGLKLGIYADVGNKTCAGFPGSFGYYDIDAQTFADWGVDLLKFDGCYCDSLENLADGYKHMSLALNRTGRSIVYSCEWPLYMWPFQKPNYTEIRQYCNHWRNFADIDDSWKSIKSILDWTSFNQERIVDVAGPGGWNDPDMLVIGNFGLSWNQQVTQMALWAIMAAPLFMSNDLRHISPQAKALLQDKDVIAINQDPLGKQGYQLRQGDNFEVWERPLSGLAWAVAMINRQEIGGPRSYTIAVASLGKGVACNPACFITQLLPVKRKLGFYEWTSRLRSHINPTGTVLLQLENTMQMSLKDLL
#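 qHTS titration in buffer at pH 5.0. Alpha-galactosidase activity in spleen homogenate was measured via 4-methylumbelliferone release from 1 mM fluorogenic substrate after 40 min at 37C and a pH 10 stop. AC50 came from Hill fits of control-normalized data.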
# aGlu spleen mod: inhibits or activates alpha-glucosidase in human spleen homogenate; P10253; human spleen homogenate, 4-MU-alpha-glucoside fluorescence; Potency, µM (top dose mostly 79.9 µM), inactives show at the highest dose activity change, negative = inhibition, usual class: inhibitors; hit rate 0.006% among 240,000;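 further: potency means the concentration at half of the fitted maximal effect; 0% = enzyme with vehicle and -100% = no enzyme basal signal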
#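 Human spleen homogenate (1 ug) with 4-methylumbelliferyl-alpha-D-glucopyranoside (1 mM final) in 50 mM citrate/phosphate pH 5.0, 0.01% Tween-20; 40 min at 37 C. Stopped at pH 10; 4-MU fluorescence Ex 365/Em 440 nm; AC50 by Hill fit.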
# Numbers without * were called inactive; ? = inconclusive; nt = no result shown; [ ] = another dose, or the depositor's remark. This is one part of a sample in which hits are shown more often than they occur. The call rests on the fitted dose curve; in most records, active means well fitted curve in the direction sought with a large enough effect; inconclusive means small, poorly fitted or top-dose-only effect, or another doubt; inactive means no such curve, though single readings can be large; an effect the other way counts as inactive or inconclusive.
SMILES,GLA inh pH 4.5,GAA glycogen mod,GAA inh,GLA spleen mod,aGlu spleen mod
O=C(NC(=S)Nc1cccc2c(O)cccc12)c1ccccc1[N+](=O)[O-],nt,10µM*,nt,nt,nt
c1cn2c(Nc3ccc4c(c3)OCCO4)c(-c3ccc(N4CCOCC4)cc3)nc2cn1,-13,?,nt,7%,-2%
C[C@@H]1CCC[C@]2(C)CCCC[C@@]12O,nt,nt,nt,1%,1%
O=C(NN=C(Cc1ccccc1)Cc1ccccc1)c1ccc(F)cc1,-7,7%,-7%,-7%,-4%
CC(=O)c1cc2cc(O)ccc2o1,?,-1%,?,?,?
COc1cc2oc(=O)cc(-c3ccc(-c4ccc(NC(C)=O)cc4)cc3)c2c(OC)c1OC,-13,nt,nt,-1%,7%
O=C(CN1C(=O)CCC1=O)NNc1ccc2ccccc2c1,6,11µM*,6%,-9%,5%
CCOC(=O)c1[nH]c2ccccc2c1NC(=S)Nc1ccccc1C,1,14µM*,-8%,9%,-3%
COc1cc(OC)c2cc(-c3ccncc3)cnc2c1,?,nt,nt,29%,4%
COC(=O)C1=C[C@@H](C(=O)OC)C2C3=C(C(=O)[C@@]2(CC(C)C)NC(=O)c2ccccc2)[C@H](C)n2c(=O)n(C)c(=O)n2[C@@H]3C1 (some centres undefined),nt,nt,nt,-15%,5%
O=C(Nc1cccs1)NC1CCCC1,-5,-31%,-3%,3%,5%
O=C(CN1CCN(S(=O)(=O)c2ccc(Cl)cc2)CC1)c1ccc(O)c(O)c1,nt,8.9µM*,nt,nt,nt
CCc1ccc2nc3n[nH]c(N)c3cc2c1,7,18µM*,1%,-8%,-3%
Cc1ccc(C(=O)NNc2nc3ccccc3nc2C(F)(F)F)cc1,-6,16µM*,-3%,-1%,-9%
Cc1ccccc1NCc1nc2ccccc2n1C,nt,5%[76.3 µM],nt,nt,nt
O=C(Cc1ccccc1)NNc1ccc2ccccc2c1,-4,25µM*,-3%,-1%,0%
CC12CCC(C(=O)NNc3ccc([N+](=O)[O-])cc3)(OC1=O)C2(C)C (centres undefined),-14,?,nt,-4%,-4%
O=C(N/N=C/C1CC=CCC1)c1ccccc1O (centres undefined),5,32µM*,-10%,-1%,-7%
CC(=O)Cc1cc(O)c2ccccc2c1OC(=O)c1ccccc1,-18,8.9µM*,?,7%,-8%
CN1C2CC(OC(=O)C(CO)c3ccccc3)C[C@@H]1[C@H]1OC21 (some centres undefined),-4,nt,nt,8%,5%
Cc1[nH][nH]c(=O)c1C(c1ccc(-c2ccc(Cl)c(Cl)c2)o1)c1c(C)[nH][nH]c1=O,-2,32µM*,-4%,-6%,-11%
CCC(C)c1cc([N+](=O)[O-])cc([N+](=O)[O-])c1OC(C)=O (centres undefined),nt,nt,nt,4%,1%
O=c1[nH]c(CN2CCN(c3ccccc3O)CC2)nc2ccccc12,-2,7.9µM*,?,7%,2%
COc1ccc(NC(=O)c2cccnc2)cc1,nt,15%[76.3 µM],nt,nt,nt
